Among all 65,000 compounds or so, about 2,100 (3.2%) showed an effect of 50% or more. The median lay at about -52%. Only a selection was taken, and strong results are over-represented in it overall.

The test system of the experiment is Plasmodium falciparum. The experiment can be described thus: Screen against P. falciparum Asexual Blood Stage (ABS), at 5uM. The format is functional, Dd2. Conditions: tested at 5 uM.
`CCCC(NC(=O)c1ccc(OC)cc1C)c1nnn[nH]1` (configuration not stated): the INHIBITION amounted to -54.4%.
As to `Cc1cnn(CCNCc2csc(-c3ccc(C)o3)n2)c1`, the INHIBITION is recorded as -32.6%.
With `COC1CCN(CCNC(=O)NCC(C)c2cccc(C)c2)CC1` (configuration not stated) the figure was 54.5%; with `Cc1cc(C)c(Cn2cncn2)cc1CN1CCC(CN)C1` (configuration not stated), 69%; with `Cc1cnc(N2C[C@@H]3[C@@H](C2)OCC(=O)N3CCN(C)C)nc1`, -122%.
The result for `OC1CCN(c2ccnc(NCCN3CCc4ccccc4C3)n2)C1` (configuration not stated) reads -46.6%; that for `O=C(NCc1ccnc(OCC(F)(F)F)c1)NCC1CCOC1` (configuration not stated), -16%.
The result for `Cc1noc(C)c1CC(=O)N1CCCN(C)c2ccc(Cl)cc21` reads -70.5%.
`c1ccc(C2CCCN(Cc3cc4n(n3)CCNC4)CC2)cc1` (configuration not stated): the INHIBITION is on record as 37.2%.
With `COCCN1C[C@@H]2CN(c3cc(OC)ncn3)CCC[C@]2(C(=O)O)C1` the figure was -84%; with `COc1nc2ccn(CCc3cnccn3)c(=O)c2cc1C#N`, -11.9%.
Turning to `CS(=O)(=O)c1ccc(CN2C[C@@H]3CC[C@H]2CN(c2ncccn2)C3)cc1`, the INHIBITION is listed as -136%.
Consider `COc1cccc(CN2CCC3(CC2)CCN(c2ncccn2)C3)c1`, for which the INHIBITION is listed as 0.0663%.
Regarding `O=C(NCCCNc1ccc(C(F)(F)F)cn1)c1ccc(F)cc1Br`, the INHIBITION is -29.4%.
For `CC(C)CNC(=O)c1nn(C)c(NC(=O)Cc2ccccc2)c1F`, the INHIBITION is -85.1%.
For the molecule `CCCn1ncc(CN(CCN(C)C)Cc2ccsc2)c1C`, the INHIBITION is recorded as 54.5%.
With `Cc1cnn(CCNCCCOc2ccc(C#N)cc2)c1`, the INHIBITION is given as 65.9%.
Turning to `CC(C)N1CCO[C@@H]2CN(S(=O)(=O)c3cccs3)CC[C@@H]2C1`, the INHIBITION is reported as 52.1%.
With `O=C1CO[C@@H]2CN(S(=O)(=O)c3ccccc3F)C[C@H]2N1`, the INHIBITION was -30.8%.
Regarding `CCOCC(=O)N1CCC(C2CCN(Cc3ccc(Cl)cc3)C2)CC1` (configuration not stated), the INHIBITION was 0.245%.
Take `Cc1ncsc1C(=O)NC1CCN(Cc2ccc(C(F)(F)F)cc2)CC1`: the INHIBITION was -104%.
On to `FC(F)c1nnc2ccc(N3CCC4(CCCCC4)C3)nn12`, for which the INHIBITION was found to be 61.4%.
The result for `CC(C)COC(=O)N1CC(=O)N(CCc2ccccc2)CC(O)C1` (configuration not stated) reads -47.8%.
In the case of `Cc1nc(CCNC(=O)c2cc(C(C)C)nn2C)sc1C`, the INHIBITION is reported as -66%.
The result for `Fc1ccc(CNCC2OCCc3cn(CC4CC4)nc32)cc1` (configuration not stated) reads 68.9%; that for `OCCN1CCOC2(CCCN(c3cccc(F)c3)C2)C1` (configuration not stated), -22.5%; that for `CN(C(=O)Nc1ccncc1)C1CCN(c2ccccc2)C1=O` (configuration not stated), 51%.
`COC(=O)c1ccc(-c2noc(CN(CCO)Cc3cccs3)n2)cc1`: the INHIBITION is reported as -63.8%.
On to `CNC(=O)CC1CC2(CCN(c3ncccn3)CC2)c2ccccc21` (configuration not stated), for which the INHIBITION is on record as -87%.
For `NC(=O)C1(Cc2ccc(-c3ccccc3)cc2)CCCNC1` (configuration not stated), the INHIBITION was 61.1%.
As to `CC(C)c1nnc2n1CCN(Cc1ccc3c(c1)OCCO3)C2`, the INHIBITION is listed as -93.4%.
As for `Cc1csc(CCCNC(C)CC(=O)Nc2ccc(F)cc2)n1` (configuration not stated), the INHIBITION came out at 50.5%.
With `COc1ccccc1CCNC(=O)CN1CCCC1c1noc(C)n1` (configuration not stated), the INHIBITION was -3.9%.
For the molecule `Cn1cc(C2CCCN2Cc2csc(Cc3ccccc3)n2)cn1` (configuration not stated), the INHIBITION is reported as 13.8%.
With `Nc1cc(N2CCC(c3cc(Cc4ccccc4)n[nH]3)CC2)ccn1`, the INHIBITION is listed as 11.1%.
For `CN(Cc1nc2ccccc2o1)CC1CCCN1c1cccnn1` (configuration not stated), the INHIBITION is reported as 69.3%.
For `CCc1c(C)sc2ncnc(N3C[C@H](O)[C@@H](N4CCCC4)C3)c12`, the INHIBITION came out at 62%.
The result for `COCCNC(=O)Nc1ccc(-n2cncn2)c(F)c1` reads -29%.
As to `CCN1CCOCC12CCN(c1nccs1)CC2`, the INHIBITION is reported as -144%.
On to `Cc1csc(C(=O)N2CCC(O)(CN3CCc4ccccc4C3)C2)c1` (configuration not stated), for which the INHIBITION was -1.9%.
On to `Cc1cccc(C(=O)N2C[C@@H](OCc3cccnc3)[C@H]3OCCC[C@@H]32)n1`, for which the INHIBITION is -103%.
Consider `COc1ccc(CN2C[C@@H]3OCCN(CCN(C)C)[C@@H]3C2)cc1`, for which the INHIBITION is listed as 66.9%.
For `c1ncn(CC2CCCN(Cc3nnc(C4CC4)o3)C2)n1` (configuration not stated), the INHIBITION is reported as -49%.
Turning to `Cc1cc(CN(C)Cc2ccccc2N2CCCCC2)n[nH]1`, the INHIBITION is on record as 67.5%.
Turning to `CN1CCO[C@@H]2CN(S(=O)(=O)c3ccccc3)CC[C@@H]2C1`, the INHIBITION was 33.8%.
In the case of `CCN1C[C@@H]2[C@@H](OC)CCN(S(=O)(=O)c3ccccc3)[C@@H]2C1`, the INHIBITION is 33.8%.
The result for `Cc1cccc(CN2CCOCC3(CCN(C4CCOCC4)C3)C2)n1` (configuration not stated) reads 42.5%; that for `CN1CCN(c2ccc3ccc(C(=O)N4CCCO4)cn23)CC1`, 6.88%.
As to `CCC(CO)N(CC=C(C)C)Cc1ccsc1` (configuration not stated), the INHIBITION is recorded as 23.4%.
With `O=C(NCCCN1CCOCC1)c1nc(-c2ccc3cc[nH]c3c2)no1`, the INHIBITION was 20.5%.
As for `CC1(C)CC(N(Cc2ccncc2)Cc2cccnc2)CC(C)(C)N1`, the INHIBITION is listed as 25.7%.
The result for `CCC(=O)N1CCN(c2ncnc3c(C)nn(C)c23)CC1` reads -52.3%; that for `Cc1cccc(N2CCOCC3(C2)CN(c2cncnc2)C(=O)CO3)n1` (configuration not stated), -66.1%.
Turning to `O=C(COCCOc1ccccc1)NC1CCN(c2ncccn2)CC1`, the INHIBITION is -7.73%.
Regarding `O=C(NCCNC1CCCC1)c1cccs1`, the INHIBITION was -54.1%.
With `Cn1cc(C2CCCN2Cc2csc(-c3ccccc3)n2)cn1` (configuration not stated), the INHIBITION was determined as 53.8%.
As to `O=C(NC1CCCN(CCCc2ccccc2)C1)c1ccc(Cl)s1` (configuration not stated), the INHIBITION is reported as 60.9%.
For `CC1(C(=O)NCCc2ccc(F)cc2)CCOCC1`, the INHIBITION is listed as -16.2%.
`O=C(NCc1ccco1)c1cccc(C(=O)NCc2ccco2)n1`: the INHIBITION was -31%.
Regarding `Cc1nn(C)cc1CN(C)C(=O)c1ccncc1`, the INHIBITION is listed as -130%.
The result for `CC(Cn1ccnc1)NC(=O)N1CCN(Cc2ccsc2)CC1` (configuration not stated) reads 58.4%; that for `CCOC(=O)N1CCN(c2nc(NCCCO)c3ccccc3n2)CC1`, -50.8%; that for `Cc1cc(N2CCCC(N(C)C)C2)n2nccc2n1` (configuration not stated), -65.1%.
Consider `CC1(C)[C@@H]2CC=C(CN3CCCn4nc(C(=O)O)cc4C3)[C@H]1C2`, for which the INHIBITION is -37.3%.
Take `CN(CC1CCCCC1)C(=O)c1ccc(-n2ncc(C#N)c2N)cc1`: the INHIBITION was -48.5%.
`CN(C)CCN1CCN(Cc2cccc(C#N)c2)Cc2cccnc21`: the INHIBITION was 65.1%.
`COc1ccc(NC(=O)c2cnc(N3CCN(C)CC3)nc2C)cc1`: the INHIBITION is on record as -103%.
With `CCCn1cc(CN2CCC(c3[nH]ncc3S(C)(=O)=O)C2)cn1` (configuration not stated) the figure was -45.2%.
On to `COCC(=O)N1CCc2ccccc2C12CCNCC2`, for which the INHIBITION is given as -52%.
`Cc1nc(N2CCOCC2)nc2c1CN(C(=O)C(C)C)CC2`: the INHIBITION was found to be 56.2%.
With `O=C(NCc1cccnc1)[C@@H]1C[C@H]2[C@H](CCN2c2ncccn2)O1` the figure was -112%; with `Cc1ccc(Oc2c(F)cccc2OC[C@@H](N)CC(C)C)cc1`, 65.9%.
Regarding `O=C(NC1CC1)c1nc(Cn2c(C(F)F)nc3ccccc32)no1`, the INHIBITION is on record as -138%.
Regarding `CC(C)c1nc(N2CCC(N3CCSCC3)CC2)c2cnn(C)c2n1`, the INHIBITION is listed as -57%.
`COc1ccc(CNCCn2c(C)nc3ccccc32)cc1O`: the INHIBITION is recorded as -82.4%.
As for `CC(C)c1cc(C(=O)NCCc2nc(-c3cccnc3)n[nH]2)[nH]n1`, the INHIBITION is recorded as 14.9%.
In the case of `COCc1cc(O)nc(C2CCCN(Cc3ccc(OC)cc3)C2)n1` (configuration not stated), the INHIBITION is reported as -29.3%.
In the case of `O=c1[nH][nH]cc1-c1ccnc(NCCN2CCCCC2)n1`, the INHIBITION came out at -153%.
In the case of `CC/C=C(\C)CN1CCC(CNC(=O)c2c[nH]c(=O)c(Cl)c2)C1` (configuration not stated), the INHIBITION was -7.22%.
On to `O[C@H]1CC[C@@H](Cc2cc(-c3ccccn3)on2)O[C@@H]1CNCC1CC1`, for which the INHIBITION is listed as -70.3%.
On to `Cc1ccc(OC2(C(=O)NC(C)Cc3ccncc3)CCNCC2)cc1` (configuration not stated), for which the INHIBITION is listed as -39.1%.
On to `Cn1cccc1-c1cc(C(=O)NCCCc2csc(N)n2)[nH]n1`, for which the INHIBITION was -75.5%.
The result for `CC(C)(C)c1nc(CN2CCCN(Cc3cccs3)CC2)no1` reads 30.6%.
As for `CCN1CCOC(CNCc2ccccc2OCc2ccncc2)C1` (configuration not stated), the INHIBITION came to 55.3%.
With `Cn1cnnc1CNC(=O)C1CCCN(Cc2cccc(F)c2)C1` (configuration not stated) the figure was -141%; with `O=C(CC1CC1)N1CCO[C@H]2[C@H](OCCCn3cccn3)CC[C@@H]21`, -14.6%; with `O=C(c1cc(Cl)c[nH]1)N1CCCC(c2cc(C(F)(F)F)[nH]n2)C1` (configuration not stated), 20.5%.
In the case of `CCC(CNC1CCN(C(C)=O)CC1)Oc1cccc(C)c1` (configuration not stated), the INHIBITION came out at 53.2%.
With `COc1ccc(CN2C[C@H](OCC3CCOCC3)[C@H]3COC[C@H]32)cc1` the figure was -12.7%; with `Cc1ccc(S(=O)(=O)NCCc2cccnc2)cc1C`, -35.5%.
For `Oc1cccc(CN2CCN(C3CCc4ccccc4C3)CC2)c1` (configuration not stated), the INHIBITION was 14.6%.
Turning to `Cc1cccc(CN(Cc2cccnc2)C2CC(C)(C)NC(C)(C)C2)n1`, the INHIBITION is recorded as 42.9%.
In the case of `CC(C)=CCN1CCN(Cc2cc(C)c(O)c(C)c2)CC1CCO` (configuration not stated), the INHIBITION was -36%.
Take `COC(=O)c1ccc(N2CCN(C(=O)c3cccnc3)C(C)C2)cc1` (configuration not stated): the INHIBITION was found to be -5.1%.
Turning to `CS(=O)(=O)NC(=O)c1ccn(-c2ccccc2Cl)n1`, the INHIBITION is -38.1%.
With `COC(=O)c1cccn1C1CCN(Cc2ccccc2)CC1` the figure was -122%; with `CC(NCc1ccc(F)cc1)c1ccc(S(C)(=O)=O)cc1` (configuration not stated), -28.9%; with `Cc1ccnn1CC(=O)N(C)Cc1cnn(-c2ccccc2)c1`, -96.8%.
As for `O=C(c1cccnc1)N1CCN2C[C@H](OCc3ccccc3)C[C@H]2C1`, the INHIBITION is reported as -19.2%.
The result for `Cc1nc(CN2CCCC(CCc3c(F)cccc3F)C2)c[nH]1` (configuration not stated) reads 43.1%.
The result for `CCC1=NC2(CCC(C(=O)Nc3ccc(C)nc3)CC2)C(=O)N1C` (configuration not stated) reads -28.2%.
With `N#Cc1cccc(C(=O)N2CCN(c3ncccn3)CC2)c1`, the INHIBITION is -150%.
Consider `CC(C)(C)OC(=O)NCCc1csc(N2CCCC2)n1`, for which the INHIBITION is recorded as -50.6%.
As for `Cn1cc(C(=O)NCc2cn3c(n2)CN(C2CCOCC2)CC3)cn1`, the INHIBITION was -26.8%.
In the case of `CCC[C@@H]1CN(Cc2cc3c(cc2OC)OCCO3)C[C@H]1C(=O)O`, the INHIBITION was determined as -28.5%.
In the case of `Cc1cnn(C2CN(Cc3nnc(Cc4ccccc4)o3)C2)c1`, the INHIBITION worked out at 51.8%.
In the case of `CNc1cccc(C2CCCN(C(=O)c3cscn3)C2)n1` (configuration not stated), the INHIBITION is reported as -9%.
